# Experimental data from PubChem BioAssay (NCATS).
# Records with an inconclusive call do not appear. Active and inactive are the calls of the source. Calls follow the shape of the dose curve; as a rule, active = well fitted curve in the direction sought with a large enough effect; inconclusive = small, poorly fitted or top-dose-only effect, or another doubt; inactive = no such curve, though single readings can be large; an effect the other way counts as inactive or inconclusive.
# Key:
# [1] = Quantitative High-Throughput drug screen in 47 multiple myeloma cell lines against the NCATS MIPE library collection: KMM1_JCRB cell viability assay (AID 1918960); also: nearly all actives have a fitted effect of over 30% in size
# How it was run: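 ATP readout (CellTiter-Glo), 48 h drug incubation, 37 °C/5% CO2, 500 cells per well; normalisation to DMSO (100%) and media-only (0%) controls.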
# [2] = Quantitative High-Throughput drug screen in 47 multiple myeloma cell lines against the NCATS MIPE library collection: JIM3_ECACC cell viability assay (AID 1918963; also: nearly all actives have a fitted effect of over 35% in size)
# How it was run: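 Viability readout: CellTiter-Glo luminescence following 5 min room-temperature incubation with reagent. Prior exposure: 48 h, 37C, humidified 5% CO2, 500 cells per well.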
# [3] = Quantitative High-Throughput drug screen in 47 multiple myeloma cell lines against the NCATS MIPE library collection: INA6_PLB cell viability assay (AID 1918965; also: nearly all actives have a fitted effect of over 55% in size)
# How it was run: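 Approved and investigational drugs from MIPE 4.0 were added by pin tool to 500 cells per well. After 48 hours at 37C, ATP-based CellTiter-Glo luminescence indicated remaining viability.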
# [4] = Quantitative High-Throughput drug screen in 47 multiple myeloma cell lines against the NCATS MIPE library collection: JJN3_DSMZ cell viability assay (AID 1918966; also: nearly all actives have a fitted effect of over 50% in size)
# How it was run: (§1)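 Myeloma cells (500 per well) were exposed to MIPE 4.0 compounds by pin transfer and incubated 48 hours at 37C, 5% CO2. Viability was read as ATP by CellTiter-Glo luminescence, normalised to DMSO (100%) and media-only (0%) wells.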
# [5] = Quantitative High-Throughput drug screen in 47 multiple myeloma cell lines against the NCATS MIPE library collection: Karpas25_ECACC cell viability assay (AID 1918968; also: nearly all actives have a fitted effect of over 35% in size)
# How it was run: as §1
# [6] = Quantitative High-Throughput drug screen in 47 multiple myeloma cell lines against the NCATS MIPE library collection: JIM1_ECACC cell viability assay (AID 1918964)
# How it was run: as §1
# [7] = Quantitative High-Throughput drug screen in 47 multiple myeloma cell lines against the NCATS MIPE library collection: KMS27_JCRB cell viability assay (AID 1918970); conditions: KMS27 myeloma cells, CellTiter-Glo ATP viability, 48 h; viability (% of DMSO): at 45.8 µM (top of the series); also: nearly all actives have a fitted effect of over 30% in size
# How it was run: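 Luminescent ATP read-out (CellTiter-Glo, 5 min at room temperature) after 48 h compound exposure of 500 KMS27_JCRB cells per well; DMSO wells define full viability and media-only wells zero.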
# [8] = Quantitative High-Throughput drug screen in 47 multiple myeloma cell lines against the NCATS MIPE library collection: H1112_PLB cell viability assay (AID 1918967; also: nearly all actives have a fitted effect of over 30% in size)
# How it was run: as §1
# Potency is read from the fitted curve at half-maximal effect.
SMILES,Potency [1],Potency [2],Potency [3],Potency [4],Potency [5],Potency [6],Potency [7],Potency [8]
C[C@H]1COC2=C1C(=O)C(=O)c1c2ccc2c1CCCC2(C)C,inactive,23.5 µM (active),14.8 µM (active),18.7 µM (active),4.69 µM (active),,,
CN1c2ccccc2C(=O)N2CCc3c([nH]c4ccccc34)C21 (configuration not stated),inactive,23.5 µM (active),,,23.5 µM (active),inactive,inactive,
C[C@]12C=CC(=O)C=C1CC[C@@H]1[C@@H]2[C@@H](O)C[C@@]2(C)[C@@H]1CC[C@]2(O)C(=O)CO,0.209 µM (active),inactive,5.9 µM (active),,0.296 µM (active),,inactive,inactive
NCC1CCC(C(=O)O)CC1 (configuration not stated),inactive,inactive,inactive,,inactive,,inactive,inactive
O=C(Nc1ccccc1)Nc1ccc(-c2ccc(C(=O)[C@H]3CCC[C@H]3C(=O)O)cc2)cc1,7.43 µM (active),inactive,inactive,3.72 µM (active),inactive,,0.372 µM (active),inactive
CN(C)CCCNC(=O)c1ccc(-c2cc(O)c3ncccc3c2)cc1,20.9 µM (active),23.5 µM (active),20.9 µM (active),20.9 µM (active),18.7 µM (active),,,
CC(O)=C(C#N)C(=O)Nc1ccc(C(F)(F)F)cc1,inactive,23.5 µM (active),26.4 µM (active),,26.4 µM (active),,,
CC1(C)CC(=O)c2c(C(F)(F)F)nn(-c3ccc(C(N)=O)c(NC4CCC(O)CC4)c3)c2C1 (configuration not stated),inactive,0.105 µM (active),,0.0662 µM (active),,,inactive,
CN(C)N=Nc1nc[nH]c1C(N)=O,0.935 µM (active),inactive,2.64 µM (active),,inactive,,,inactive
O=c1cc(-c2ccc(O)c(O)c2)oc2cc(O)cc(O)c12,inactive,inactive,26.4 µM (active),,,,6.62 µM (active),
CCCCCCCCCCCCCCCC(=O)O[C@H]1[C@@H](O)[C@@H](O)[C@@H]([C@H](NC(=O)[C@@H]2C[C@@H](CCC)CN2C)[C@H](C)Cl)O[C@@H]1SC,8.33 µM (active),inactive,,,,inactive,7.43 µM (active),18.7 µM (active)
Fc1ccc(CNc2ncnc3ccc(F)cc23)cc1,4.18 µM (active),11.8 µM (active),8.33 µM (active),,3.72 µM (active),,,13.2 µM (active)
O=C(c1ccc(F)c(F)c1Nc1ccc(I)cc1F)N1CC(O)([C@H]2CCCCN2)C1,11.8 µM (active),14.8 µM (active),10.5 µM (active),,16.6 µM (active),,0.264 µM (active),16.6 µM (active)
CCCCc1ccc(NS(=O)(=O)c2ccc(C)c(C(=O)N3CCN(c4cccc(C)c4C)CC3)c2)cc1,inactive,16.6 µM (active),,23.5 µM (active),,,inactive,
C[C@]12CC[C@@H]3c4ccc(O)cc4CC[C@H]3[C@H]1[C@@H](O)[C@@H](O)[C@H]2O,inactive,inactive,inactive,,26.4 µM (active),,inactive,inactive
CC1=C[C@@H]2[C@@H]([C@@H](O)C[C@@]3(C)[C@H]2C[C@@H](C)[C@]3(O)C(=O)CO)[C@@]2(C)Cc3cnn(-c4ccccc4)c3C=C12,0.0105 µM (active),26.4 µM (active),,23.5 µM (active),0.0083 µM (active),,inactive,
COc1c(C)c2c(c(O)c1CC=C(C)CCC(=O)O)C(=O)OC2,inactive,,0.935 µM (active),4.69 µM (active),13.2 µM (active),9.35 µM (active),,4.18 µM (active)
Cc1ccccc1C(C(=O)NC1CCCCC1)N(C(=O)CNc1ccc(C#N)cc1)c1cccc(F)c1 (configuration not stated),inactive,inactive,inactive,,inactive,,,inactive
CCCCC[C@H](O)C=C[C@H]1[C@H](O)CC(=O)[C@H]1CC=CCCCC(=O)O,inactive,20.9 µM (active),18.7 µM (active),,20.9 µM (active),,inactive,
COc1ccc(CCN(C)CCCOc2ccc(S(=O)(=O)c3[nH]c4ccccc4c3C(C)C)cc2)cc1OC,inactive,18.7 µM (active),16.6 µM (active),,,,inactive,18.7 µM (active)
CCCCn1c(=O)n(Cc2ccccc2F)c(=O)c2[nH]c(Cc3ccc(NC(C)=O)cc3)nc21,inactive,23.5 µM (active),,,,0.0042 µM (active),inactive,inactive
Cc1cc2c(cc1C1(c3ccc(C(=O)O)cn3)CC1)C(C)(C)CCC2(C)C,inactive,0.332 µM (active),,1.05 µM (active),,,,0.118 µM (active)
